Holding throughout (settings): mRNA level, 48 h; actives raise or lower the signal
Read-out in assay [1]: Tumor necrosis factor receptor superfamily member 6 (Homo sapiens) (UniProt P25445)
The assay can be described thus: LTEA_HepaRG_FAS: Life Technologies and Expression Analysis (LTEA) Assay for Fas cell surface death receptor (FAS) using HepaRG (AID 2283447). A digest of the protocol:
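FAS transcript level was measured by TaqMan qRT-PCR against three housekeeping genes after 48 h chemical exposure. Cells were HepaRG, 0.5% DMSO vehicle, with a top concentration of 100 uM and half-log dilutions over eight points, in duplicate.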

Read-out in assay [2]: Fatty acid synthase (Homo sapiens) (UniProt P49327)
Description: LTEA_HepaRG_FASN: Life Technologies and Expression Analysis (LTEA) Assay for Fatty Acid Synthase (FASN) using HepaRG (AID 2283448).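 On AC50: differentiated human HepaRG liver cells in serum-free induction medium.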 A digest of the protocol: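 Cells were plated, cultured 48 h, switched to serum-free induction medium, then dosed in duplicate (max 100 uM, half-log dilutions, 0.5% DMSO) for 48 h. RNA was then isolated and FASN quantified by qRT-PCR.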

Read-out in assay [3]: Cyclin D2 (CCND2), CCND2 (gene 894)
Description: LTEA_HepaRG_CCND2: Life Technologies and Expression Analysis (LTEA) Assay for Cyclin D2 (CCND2) using HepaRG (AID 2283449). A digest of the protocol: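 CCND2 transcript levels, quantified by qRT-PCR and normalised to three housekeeping genes, were fitted bidirectionally against 0.5% DMSO. HepaRG cultures were dosed 48 h in duplicate with an 8-point half-log series up to 100 uM.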

Read-out in assay [4]: Cyclin Dependent Kinase Inhibitor 1A (CDKN1A), CDKN1A (gene 1026)
The assay can be described thus: LTEA_HepaRG_CDKN1A: Life Technologies and Expression Analysis (LTEA) Assay for Cyclin Dependent Kinase Inhibitor 1A (CDKN1A) using HepaRG (AID 2283450). A digest of the protocol:
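Read-out is CDKN1A mRNA by TaqMan qRT-PCR, normalized to three housekeeping genes and fitted in both directions against the DMSO baseline. Human HepaRG cells were treated 48 h with test chemicals up to 100 uM in half-log steps, 0.5% DMSO.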

Read-out in assay [5]: Cyclin D1 (CCND1), CCND1 (gene 595)
The assay can be described thus: LTEA_HepaRG_CCND1: Life Technologies and Expression Analysis (LTEA) Assay for Cyclin D1 (CCND1) using HepaRG (AID 2283451).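 On AC50: differentiated human HepaRG liver cells in serum-free induction medium; TaqMan qRT-PCR transcript level normalised to ACTB GAPDH and POLR2A housekeeping genes.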 A digest of the protocol:
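HepaRG plated 48 h, medium switched to serum-free induction medium, chemicals added in duplicate (top 100 uM, half-log steps, 0.5% DMSO) for 48 h, cells lysed, RNA measured by TaqMan qRT-PCR.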

Read-out in assay [6]: catalase (CAT), CAT (gene 847)
Description: LTEA_HepaRG_CAT: Life Technologies and Expression Analysis (LTEA) Assay for catalase (CAT) using HepaRG (AID 2283452).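 On AC50: TaqMan qRT-PCR signal normalized to ACTB GAPDH and POLR2A housekeeping genes.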 A digest of the protocol: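 Expression of CAT was quantified by TaqMan qRT-PCR with ACTB/GAPDH/POLR2A normalization after 48 h chemical exposure of HepaRG. Eight-point half-log series, top 100 uM, in 0.5% DMSO; gain or loss fitted against vehicle.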

Read-out in assay [7]: flavin-containing dimethylaniline monooxygenases 3 (FMO3), FMO3 (gene 2328)
The assay can be described thus: LTEA_HepaRG_FMO3: Life Technologies and Expression Analysis (LTEA) Assay for flavin-containing dimethylaniline monooxygenases 3 (FMO3) using HepaRG (AID 2283453).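 On AC50: differentiated human HepaRG liver cells in serum-free induction medium.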 Summed up:
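FMO3 transcript quantified by TaqMan qRT-PCR against three housekeeping genes after 48 h chemical exposure of HepaRG cells. Eight-point half-log series, top 100 uM, 0.5% DMSO vehicle; phenobarbital 1mM induction control; up- or down-regulation fitted.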

Read-out in assay [8]: Cytochrome P450 (CYP1A1), CYP1A1 (gene 1543)
The assay can be described thus: LTEA_HepaRG_CYP1A1: Life Technologies and Expression Analysis (LTEA) Assay for Cytochrome P450 (CYP1A1) using HepaRG (AID 2283454). A digest of the protocol: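 HepaRG, 48 h post-plating switched to serum-free induction medium; 8-pt conc-response (top 100 uM, half-log, 0.5% DMSO), duplicates, 48 h. Lysis in RLT, TaqMan qRT-PCR for CYP1A1; gain or loss vs DMSO.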

Read-out in assay [9]: CFLAR gene, CFLAR (gene 8837)
Description: LTEA_HepaRG_CFLAR: Life Technologies and Expression Analysis (LTEA) Assay for CFLAR gene using HepaRG (AID 2283455). A digest of the protocol:
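Transcript level by qRT-PCR (normalized to ACTB, GAPDH and POLR2A) after 48 h chemical exposure of HepaRG cells, top concentration 100 uM with half-log steps, 0.5% DMSO vehicle, duplicates; fitted bidirectionally against DMSO baseline.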

Read-out in assay [10]: Forkhead box O1 (FOXO1), FOXO1 (gene 2308)
Description: LTEA_HepaRG_FOXO1: Life Technologies and Expression Analysis (LTEA) Assay for Forkhead box O1 (FOXO1) using HepaRG (AID 2283456). A digest of the protocol:
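FOXO1 transcript quantified by qRT-PCR after 48 h chemical exposure (top 100 uM, half-log steps, 0.5% DMSO) of HepaRG cells, housekeeping-normalized (ACTB/GAPDH/POLR2A). Changes fitted in both directions relative to vehicle.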

Read-out in assay [11]: growth arrest and DNA damage 45 (GADD45A), GADD45A (gene 1647)
The assay can be described thus: LTEA_HepaRG_GADD45A: Life Technologies and Expression Analysis (LTEA) Assay for growth arrest and DNA damage 45 (GADD45A) using HepaRG (AID 2283458). A digest of the protocol: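 Transcript induction or loss, quantified by TaqMan qRT-PCR against three housekeeping genes, is the read-out. HepaRG cells received chemicals for 48 h across eight half-log concentrations from 100 uM in 0.5% DMSO; gain and loss fitted relative to DMSO.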

Read-out in assay [12]: Forkhead box O3 (FOXO3), FOXO3 (gene 2309)
The assay can be described thus: LTEA_HepaRG_FOXO3: Life Technologies and Expression Analysis (LTEA) Assay for Forkhead box O3 (FOXO3) using HepaRG (AID 2283459). A digest of the protocol: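 FOXO3 transcript measured by qRT-PCR (normalized to ACTB, GAPDH, POLR2A) after 48 h exposure of HepaRG cells in serum-free induction medium. Duplicates, eight half-log concentrations up to 100 uM, 0.5% DMSO; gain or loss fitted against DMSO.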

Read-out in assay [13]: ABC Transporter (ABCB1), ABCB1 (gene 5243)
The assay can be described thus: LTEA_HepaRG_ABCB1: Life Technologies and Expression Analysis (LTEA) Assay for ABC Transporter (ABCB1) using HepaRG (AID 2283460). Summed up:
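ABCB1 transcript level measured by TaqMan qRT-PCR against three housekeeping genes after 48 h chemical exposure of differentiated HepaRG cells. Top concentration 100 uM, half-log steps, eight points, 0.5% DMSO vehicle; bidirectional fit relative to DMSO.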

Read-out in assay [14]: growth arrest and DNA damage 45 (GADD45B), GADD45B (gene 4616)
The assay can be described thus: LTEA_HepaRG_GADD45B: Life Technologies and Expression Analysis (LTEA) Assay for growth arrest and DNA damage 45 (GADD45B) using HepaRG (AID 2283461). Summed up:
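HepaRG, ~100,000 cells/well, 48 h plating; serum-free induction medium; cpd 100 uM top, half-log x8, 0.5% DMSO, duplicate, 48 h; lysis in RLT, RNA isolation, qRT-PCR; norm ACTB/GAPDH/POLR2A; bidirectional fit vs DMSO.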

Read-out in assay [15]: ABC Transporter (ABCC3), ABCC3 (gene 8714)
Description: LTEA_HepaRG_ABCC3: Life Technologies and Expression Analysis (LTEA) Assay for ABC Transporter (ABCC3) using HepaRG (AID 2283462). A digest of the protocol: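 Human HepaRG, 48 h dosing, 8-pt half-log series from 100 uM, 0.5% DMSO vehicle, duplicates. ABCC3 mRNA by TaqMan qRT-PCR, housekeeping-normalized; bidirectional curve fit vs DMSO.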

Read-out in assay [16]: ABC Transporter (ABCB11), ABCB11 (gene 8647)
The assay can be described thus: LTEA_HepaRG_ABCB11: Life Technologies and Expression Analysis (LTEA) Assay for ABC Transporter (ABCB11) using HepaRG (AID 2283463). A digest of the protocol: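 ABCB11 transcript levels quantified by TaqMan qRT-PCR against three housekeeping genes after 48 h chemical exposure of HepaRG cultures. Concentrations up to 100 uM in half-log steps, 0.5% DMSO vehicle; both induction and suppression scored.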

Read-out in assay [17]: Broad substrate specificity ATP-binding cassette transporter ABCG2 (Homo sapiens) (UniProt Q9UNQ0)
Description: LTEA_HepaRG_ABCG2: Life Technologies and Expression Analysis (LTEA) Assay for ABC Transporter (ABCG2) using HepaRG (AID 2283465). A digest of the protocol: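 ABCG2 transcript was quantified by TaqMan qRT-PCR against three housekeeping genes in HepaRG cells. Cells were treated in duplicate for 48 h across an 8-point half-log series up to 100 uM, with 0.5% DMSO vehicle. Gain or loss versus DMSO was fit.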

Read-out in assay [18]: ABC Transporter (ABCC2), ABCC2 (gene 1244)
Description: LTEA_HepaRG_ABCC2: Life Technologies and Expression Analysis (LTEA) Assay for ABC Transporter (ABCC2) using HepaRG (AID 2283464). Summed up: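 HepaRG, 48 h post-plating; serum-free induction medium; cpd 8-pt, 100 uM top, half-log, 0.5% DMSO, duplicate, 48 h. Readout: ABCC2 mRNA by qRT-PCR, norm. ACTB/GAPDH/POLR2A. Bidirectional fit vs DMSO baseline.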

The source made the active and inactive calls. How the source made its calls: active means hit-call score of the fitted dose curve at least 0.9, where 1 is the maximum; inactive means score below 0.9.

The text below walks through data of PubChem BioAssay (EPA / NIEHS).

In general, AC50 refers to the midpoint of the concentration-response curve, whichever way the signal moves.

Chain of Broad substrate specificity ATP-binding cassette transporter ABCG2 (Homo sapiens) (Q9UNQ0 whole entry, looked up): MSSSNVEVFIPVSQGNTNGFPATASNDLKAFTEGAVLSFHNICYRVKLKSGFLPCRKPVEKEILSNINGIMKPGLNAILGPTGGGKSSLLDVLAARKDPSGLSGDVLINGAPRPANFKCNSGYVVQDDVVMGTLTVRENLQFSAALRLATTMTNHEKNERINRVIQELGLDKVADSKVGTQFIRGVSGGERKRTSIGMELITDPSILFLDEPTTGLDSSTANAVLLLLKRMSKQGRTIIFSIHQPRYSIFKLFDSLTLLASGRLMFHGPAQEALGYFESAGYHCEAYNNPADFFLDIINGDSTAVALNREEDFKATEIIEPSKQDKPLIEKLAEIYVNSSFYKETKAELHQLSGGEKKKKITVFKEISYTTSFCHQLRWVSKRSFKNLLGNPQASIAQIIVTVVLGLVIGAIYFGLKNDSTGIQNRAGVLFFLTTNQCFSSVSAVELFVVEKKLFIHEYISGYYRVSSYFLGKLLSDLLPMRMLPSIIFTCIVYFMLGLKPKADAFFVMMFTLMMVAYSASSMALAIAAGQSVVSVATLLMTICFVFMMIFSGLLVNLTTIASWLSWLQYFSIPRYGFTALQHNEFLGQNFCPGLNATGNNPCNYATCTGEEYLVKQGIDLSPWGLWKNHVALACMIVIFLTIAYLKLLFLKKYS
Chain of Fatty acid synthase (Homo sapiens) (P49327 whole entry, looked up): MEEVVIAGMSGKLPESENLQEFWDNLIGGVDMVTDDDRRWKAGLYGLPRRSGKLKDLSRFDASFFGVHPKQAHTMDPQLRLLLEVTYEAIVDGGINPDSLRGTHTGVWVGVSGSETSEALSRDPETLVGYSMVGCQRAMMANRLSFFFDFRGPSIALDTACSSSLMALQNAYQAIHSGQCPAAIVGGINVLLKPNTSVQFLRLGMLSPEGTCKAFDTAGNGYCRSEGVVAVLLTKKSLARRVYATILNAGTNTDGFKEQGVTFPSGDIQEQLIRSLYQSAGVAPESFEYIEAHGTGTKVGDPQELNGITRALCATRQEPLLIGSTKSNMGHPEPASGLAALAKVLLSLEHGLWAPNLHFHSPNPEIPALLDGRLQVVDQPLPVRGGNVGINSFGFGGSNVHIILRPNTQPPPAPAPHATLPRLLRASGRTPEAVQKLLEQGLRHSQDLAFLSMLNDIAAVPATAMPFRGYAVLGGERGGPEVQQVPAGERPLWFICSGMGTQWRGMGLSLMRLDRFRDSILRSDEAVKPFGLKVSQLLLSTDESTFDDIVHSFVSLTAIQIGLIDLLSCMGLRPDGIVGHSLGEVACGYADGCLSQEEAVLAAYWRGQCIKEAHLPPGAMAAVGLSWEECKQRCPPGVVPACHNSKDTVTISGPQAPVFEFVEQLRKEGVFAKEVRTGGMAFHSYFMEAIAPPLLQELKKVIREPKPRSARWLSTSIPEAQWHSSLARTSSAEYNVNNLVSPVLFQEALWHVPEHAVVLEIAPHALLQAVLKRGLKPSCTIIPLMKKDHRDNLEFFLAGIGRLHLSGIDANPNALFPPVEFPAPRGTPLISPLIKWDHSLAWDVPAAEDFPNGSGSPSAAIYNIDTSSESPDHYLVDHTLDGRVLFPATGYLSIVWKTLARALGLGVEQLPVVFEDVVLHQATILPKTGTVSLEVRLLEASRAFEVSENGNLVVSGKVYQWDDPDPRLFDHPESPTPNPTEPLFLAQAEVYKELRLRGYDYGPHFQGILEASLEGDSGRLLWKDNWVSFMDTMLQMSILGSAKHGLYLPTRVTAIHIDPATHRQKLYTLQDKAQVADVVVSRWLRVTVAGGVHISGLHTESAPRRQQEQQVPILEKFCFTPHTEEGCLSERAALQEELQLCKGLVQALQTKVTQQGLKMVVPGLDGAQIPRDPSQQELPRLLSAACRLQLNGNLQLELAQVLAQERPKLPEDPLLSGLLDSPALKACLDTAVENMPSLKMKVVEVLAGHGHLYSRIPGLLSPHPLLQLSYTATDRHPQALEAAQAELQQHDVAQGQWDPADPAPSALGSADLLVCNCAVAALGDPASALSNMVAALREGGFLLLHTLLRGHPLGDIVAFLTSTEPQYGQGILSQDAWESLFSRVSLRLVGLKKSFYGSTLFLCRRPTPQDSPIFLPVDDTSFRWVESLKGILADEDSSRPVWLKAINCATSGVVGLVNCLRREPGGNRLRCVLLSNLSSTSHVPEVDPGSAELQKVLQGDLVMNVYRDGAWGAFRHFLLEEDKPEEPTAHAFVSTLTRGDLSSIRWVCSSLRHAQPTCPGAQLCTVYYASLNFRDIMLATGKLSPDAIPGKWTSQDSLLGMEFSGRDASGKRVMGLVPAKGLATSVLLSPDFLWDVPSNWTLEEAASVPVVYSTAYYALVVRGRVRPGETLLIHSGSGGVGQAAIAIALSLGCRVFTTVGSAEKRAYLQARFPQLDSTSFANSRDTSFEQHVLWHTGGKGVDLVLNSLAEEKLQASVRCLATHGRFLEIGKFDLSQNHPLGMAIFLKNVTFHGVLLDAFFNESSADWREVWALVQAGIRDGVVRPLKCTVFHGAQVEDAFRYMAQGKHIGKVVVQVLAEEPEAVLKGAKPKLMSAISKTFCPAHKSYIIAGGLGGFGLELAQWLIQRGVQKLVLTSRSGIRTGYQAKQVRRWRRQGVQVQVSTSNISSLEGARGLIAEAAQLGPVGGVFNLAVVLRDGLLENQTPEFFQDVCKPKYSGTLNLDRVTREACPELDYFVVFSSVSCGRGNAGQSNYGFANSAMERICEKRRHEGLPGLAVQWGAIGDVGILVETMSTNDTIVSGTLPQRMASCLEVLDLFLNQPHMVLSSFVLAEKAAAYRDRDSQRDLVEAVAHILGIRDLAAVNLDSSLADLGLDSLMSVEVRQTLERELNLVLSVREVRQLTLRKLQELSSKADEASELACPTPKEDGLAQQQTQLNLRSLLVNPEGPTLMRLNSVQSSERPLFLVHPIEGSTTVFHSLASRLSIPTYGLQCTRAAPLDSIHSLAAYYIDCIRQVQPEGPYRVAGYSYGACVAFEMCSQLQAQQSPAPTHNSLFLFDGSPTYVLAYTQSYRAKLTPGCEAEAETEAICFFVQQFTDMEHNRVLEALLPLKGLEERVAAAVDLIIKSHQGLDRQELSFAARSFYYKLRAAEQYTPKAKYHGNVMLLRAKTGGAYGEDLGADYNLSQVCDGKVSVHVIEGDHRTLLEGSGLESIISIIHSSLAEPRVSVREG

As for `O=P(OC(CCl)CCl)(OC(CCl)CCl)OC(CCl)CCl`, the AC50 was 0.232 µM (active) in [1]; 50 µM (active) in assay [2]; 90.8 µM (active) in [4]; 50 µM (active) in assay [6]; 63.8 µM (active) in assay [7]; 13.1 µM (active) in assay [8]. The AC50 in assay [11] is 0.21 µM (active); in assay [13], 78.8 µM (active); in assay [16], 66.6 µM (active); in [17] it was 78.5 µM (active). In addition, the compound was called inactive in assay [3], in assay [5], in assay [9], in [10], in assay [12] and in assay [14]. In addition, in [15], the compound was called inactive.
Turning to `CCCCC(CC)COC(=O)CCCCCCCCC(=O)OCC(CC)CCCC` (centres undefined), the outcome in assay [1], in assay [2], in assay [3], in [4], in [5] and in [6] was inactive. For the same compound, the result in [7], in assay [8], in assay [9], in assay [10], in assay [11] and in [12] was inactive. In addition, the call in assay [13], in assay [14], in assay [15], in assay [16] and in [17] was inactive.
As to `COc1ccc2sc(C(=O)Nc3nnn[nH]3)c(OC(C)C)c2c1`, the AC50 was 63.8 µM (active) in assay [1]; 89.1 µM (active) in assay [2]; 50 µM (active) in [4]; 13.1 µM (active) in [5]; 81.3 µM (active) in [6]; 10.9 µM (active) in [7]. Also, the AC50 was 35.3 µM (active) in assay [8]; 25.2 µM (active) in assay [9]; 19.9 µM (active) in assay [10]; 31.4 µM (active) in [11]; 23.6 µM (active) in assay [12]; 43.9 µM (active) in [14]. The AC50 in assay [15] was 24.4 µM (active); in assay [16] it was 12.1 µM (active); in assay [18], 81 µM (active). In addition, the compound was classed as inactive in assay [3], in assay [13] and in [17].
As to `CCNc1ccccc1`, the compound was classed as inactive in assay [1], in assay [2], in assay [3], in [4], in assay [5] and in assay [6]. Further, the result in assay [7], in assay [10], in [11], in [12], in [13] and in assay [14] was inactive. Besides, the outcome in assay [15], in assay [16], in [18] and in [17] was inactive. Besides, the AC50 in assay [8] is 9.94 µM (active).
